Test systems include AAK1; ABL1-nonphosphorylated; ABL1-phosphorylated; ABL2; ACVR1B; ACVR1; ACVR2A; ACVR2B; ACVRL1.
Conditions in all cases: concentration: 1 μM,replicates: in singlicate; n = 1
Another assay concerns T1, ADCK3.
T1 construct: gene CABC1
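Further: KINOMEscan kinase panel screen.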

Take `COc1ccc(C[C@@H](CN)NC(=O)c2cc(Br)c(-c3ccnc4[nH]ccc34)s2)cc1.Cl.Cl` [GSK1389063]: the “%Inh” value in the assay on AAK1 stood at 48%; with ABL1-nonphosphorylated, 15%; in the assay on ABL1-phosphorylated, 41%; in the assay with ABL2, 31%; in the assay with ACVR1B it was 0%; with ACVR1 it was 24%. Also, the “%Inh” value is 13% in the assay on ACVR2A, 48% with ACVR2B, 0% in the assay on ACVRL1 and 50% in the assay with ADCK3.
With `Cl.Cl.NC[C@H](CC1CCCCC1)NC(=O)c1cc(Br)c(-c2ccnc3[nH]ccc23)s1` [GSK1581427], the “%Inh” value is on record as 76% with AAK1; 0% in the assay with ABL1-nonphosphorylated; 11% in the assay with ABL1-phosphorylated; 22% with ABL2; 0% in the assay on ACVR1B; 25% in the assay on ACVR1. In addition, the “%Inh” value was found to be 0% with ACVR2A, 0% in the assay on ACVR2B, 0% in the assay on ACVRL1 and 9% in the assay on ADCK3.
Consider `CN(C)CCOc1ccc(-c2cc(-c3c[nH]nc3-c3ccccn3)ccn2)cc1` [GW835314], for which the “%Inh” value in the assay with AAK1 was found to be 15%; with ABL1-nonphosphorylated it was 91.5%; in the assay on ABL1-phosphorylated it was 88%; in the assay with ABL2, 34%; with ACVR1, 45%; in the assay with ACVR2A, 25%. In addition, the figures for the “%Inh” value with ACVR2B, with ACVRL1 and with ADCK3 were 53%, 13% and 36%, respectively.
In the case of `CNC(=O)c1ccccc1Sc1ccc2c(/C=C/c3ccccn3)n[nH]c2c1`, the “%Inh” value was 47% in the assay on AAK1; 88% in the assay with ABL2; 21% in the assay with ACVR1B; 0% in the assay on ACVR1; 0% with ACVR2A; 0% in the assay on ACVR2B. The “%Inh” value in the assay on ACVRL1 and with ADCK3 was 0% each time.
Regarding `Cc1occc1-c1nc(N)c(OC[C@@H](N)Cc2c[nH]c3ccccc23)cc1-c1cc2c(C)n[nH]c2cn1` [GSK1660450], the “%Inh” value in the assay with AAK1 worked out at 68%; with ABL1-nonphosphorylated it was 16%; in the assay with ABL1-phosphorylated, 52%; in the assay on ABL2 it was 51%; with ACVR1B it was 0%; with ACVR1, 0%. Also, the “%Inh” value is reported as 0% in the assay on ACVR2A, 0% with ACVR2B, 0% in the assay on ACVRL1 and 16% in the assay with ADCK3.
As to `C[C@H]1Oc2cc(cnc2N)-c2c(nn(C)c2C#N)CN(C)C(=O)c2ccc(F)cc21`, the “%Inh” value turned out to be 0% with AAK1; 56% with ABL1-nonphosphorylated; 33% in the assay on ABL1-phosphorylated; 14% with ABL2; 8% in the assay with ACVR1B; 0% with ACVR1. In addition, the “%Inh” value is 11% with ACVR2A, 0% in the assay with ACVR2B, 0% with ACVRL1 and 26% in the assay with ADCK3.
Turning to `Cc1n[nH]c2ccc(-c3cc(OC[C@@H](N)Cc4ccccc4)cnc3-c3ccoc3)cc12.O=C(O)C(F)(F)F.O=C(O)C(F)(F)F` [GSK507358], the “%Inh” value in the assay with AAK1 turned out to be 60%; in the assay with ABL1-nonphosphorylated, 25%; with ABL1-phosphorylated it was 39%; in the assay on ABL2 it was 28%; in the assay with ACVR1B, 0%; with ACVR1 it was 0%. Further, the “%Inh” value with ACVR2A is listed as 0%; with ACVR2B it was 0%; with ACVRL1 it was 0%; with ADCK3, 12%.
Turning to `O=C(NCCNc1ccnc(NCc2ccc(F)cc2)n1)c1cc2ccccc2s1` [GSK1379944], the “%Inh” value with AAK1 worked out at 0%; with ABL1-nonphosphorylated, 0%; with ABL1-phosphorylated, 4%; in the assay with ABL2 it was 16%; with ACVR1B, 0%; in the assay with ACVR1 it was 14%. The “%Inh” value was determined as 0% in the assay with ACVR2A, 0% in the assay with ACVR2B, 0% with ACVRL1 and 24% in the assay on ADCK3.
As to `Cc1ccc(-n2nc(C(C)(C)C)cc2NC(=O)Nc2ccc(OCCN3CCOCC3)c3ccccc23)cc1` [GW839464], the “%Inh” value was 2% with AAK1; 22% in the assay on ABL2; 0% in the assay with ACVR1B; 18% with ACVR1; 0% in the assay on ACVR2A; 3% in the assay on ACVR2B. Besides, the “%Inh” value in the assay on ACVRL1 is 0%; in the assay on ADCK3, 21%.
For `Cl.Oc1cc(-c2nc(-c3ccccc3)[nH]c2-c2ccncc2)ccc1Cl` [SB-386023], the “%Inh” value in the assay on AAK1 is given as 58%; in the assay with ABL1-nonphosphorylated, 56%; in the assay with ABL1-phosphorylated it was 32%; in the assay on ABL2, 44%; in the assay with ACVR1B, 72%; in the assay with ACVR1, 14%. Moreover, the “%Inh” value was 0% in the assay on ACVR2A, 71% with ACVR2B, 0% in the assay with ACVRL1 and 0% in the assay with ADCK3.
Regarding `O=C(NCCCN1CCOC1=O)c1cnc(NCc2cc(Cl)ccc2Cl)nc1NC1CCCC1`, the “%Inh” value in the assay on AAK1 stood at 2%; in the assay with ABL1-nonphosphorylated it was 73%; in the assay with ABL1-phosphorylated, 25%; with ABL2 it was 22%; in the assay on ACVR1B, 0%; with ACVR1 it was 14%. In addition, the “%Inh” value is 5% with ACVR2A, 19% in the assay with ACVR2B, 24% in the assay with ACVRL1 and 24% in the assay with ADCK3.
With `CCN(CC)CCOc1ccc(Nc2ncc3cc(-c4c(Cl)cccc4Cl)c(=O)n(C)c3n2)cc1` [SB-601273], the “%Inh” value with AAK1 is recorded as 48%; in the assay with ABL1-nonphosphorylated, 100%; in the assay with ABL1-phosphorylated, 100%; in the assay on ABL2, 99.6%; in the assay with ACVR1B, 100%; with ACVR1, 100%. Moreover, the “%Inh” value in the assay on ACVR2A is 97.3%; in the assay with ACVR2B, 99.7%; with ACVRL1 it was 87%; in the assay with ADCK3 it was 96.5%.
For `C=CC(=O)Nc1cc2c(Nc3ccc(F)c(Cl)c3)ncnc2cc1OCCCN1CCOCC1` [GW781483], the “%Inh” value in the assay on AAK1 turned out to be 0%; in the assay on ABL2, 70%; in the assay on ACVR1B it was 3%; in the assay with ACVR1, 38%; in the assay on ACVR2A, 0%; in the assay with ACVR2B, 0%. The “%Inh” value with ACVRL1 is 7%; in the assay on ADCK3, 0%.
For the molecule `Cl.Cl.NC[C@H](Cc1ccc(C(F)(F)F)cc1)NC(=O)c1cc(Br)c(-c2ccnc3[nH]ccc23)s1` [GSK1487252], the “%Inh” value with AAK1 was determined as 38%; in the assay with ABL1-nonphosphorylated it was 0%; in the assay with ABL1-phosphorylated it was 4%; in the assay with ABL2 it was 18%; in the assay with ACVR1B, 0%; with ACVR1 it was 0%. For the same molecule, the “%Inh” value with ACVR2A worked out at 0%; in the assay with ACVR2B it was 0%; in the assay with ACVRL1, 0%; in the assay with ADCK3 it was 12%.

Source of the values: publication PMC5540273 (PLoS ONE, 2017).
